Only a part of the results of these assays is listed, not drawn at random.
The compounds below were run against T1, Protein RecA (Mycobacterium tuberculosis) (UniProt P9WHJ3) (assay: M. tuberculosis H37Rv growth inhibition, dose response, strain H37Rv (AID 489010);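 note: whole Mycobacterium tuberculosis cells grown in culture and not purified RecA protein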).
T1 sequence (whole entry): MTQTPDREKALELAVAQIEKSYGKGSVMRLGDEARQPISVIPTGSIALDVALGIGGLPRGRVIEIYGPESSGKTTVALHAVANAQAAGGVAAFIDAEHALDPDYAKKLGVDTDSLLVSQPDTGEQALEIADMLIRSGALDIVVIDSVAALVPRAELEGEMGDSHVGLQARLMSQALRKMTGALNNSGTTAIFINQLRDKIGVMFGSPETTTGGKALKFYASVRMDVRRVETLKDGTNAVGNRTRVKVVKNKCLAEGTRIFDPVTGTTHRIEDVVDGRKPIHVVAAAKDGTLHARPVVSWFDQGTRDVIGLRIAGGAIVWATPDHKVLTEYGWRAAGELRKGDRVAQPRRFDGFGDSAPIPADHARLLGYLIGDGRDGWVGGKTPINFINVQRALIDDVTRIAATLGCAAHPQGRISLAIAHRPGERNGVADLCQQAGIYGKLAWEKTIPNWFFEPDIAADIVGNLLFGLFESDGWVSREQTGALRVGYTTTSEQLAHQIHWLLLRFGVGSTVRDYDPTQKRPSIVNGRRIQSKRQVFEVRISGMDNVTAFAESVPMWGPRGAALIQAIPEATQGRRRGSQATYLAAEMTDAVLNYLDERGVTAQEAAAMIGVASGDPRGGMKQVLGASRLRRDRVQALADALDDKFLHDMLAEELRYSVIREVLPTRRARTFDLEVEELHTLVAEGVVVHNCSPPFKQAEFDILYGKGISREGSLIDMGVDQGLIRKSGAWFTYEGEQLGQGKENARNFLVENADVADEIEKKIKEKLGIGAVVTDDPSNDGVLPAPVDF
Format: functional

SMILES	IC90
COc1ccc2nc(C)cc(Sc3nc4ccccc4s3)c2c1	> 100 µM (active)
Cc1ccc(CS(=O)(=O)c2ncc(Cl)c(C(=O)Nc3nnc(C(C)C)s3)n2)cc1	> 100 µM (active)
COC(=O)c1sc(-c2ccc(C(C)(C)C)cc2)cc1NC(=O)/C=C/C(=O)O	42.7 µM (active)
COc1cc2c(cc1OC)C(c1cc(Br)ccc1F)N(C(=O)CCl)CC2 (centres undefined)	12.1 µM (active)
Cc1nc2c(=O)n(C)c(=O)nc-2n(C)n1	4.19 µM (active)
Cc1[nH]n(-c2ccccc2)c(=O)c1C(C[N+](=O)[O-])c1ccc(F)cc1 (centres undefined)	32.8 µM (active)
CC(=O)n1cc(N(C(=O)CCl)c2ccccc2)c2ccccc21	5.8 µM (active)
COC(=O)c1sc(-c2ccc(Cl)cc2)cc1NC(=O)/C=C/C(=O)O	> 100 µM (active)
Fc1ccc(Oc2nc(-c3ccccc3)nnc2C(F)(F)F)cc1	> 100 µM (active)
O=C(CCl)Nc1cn(-c2ccccc2)nc1-c1ccc(F)cc1	49.8 µM (active)
Clc1ccc(-n2nnnc2Sc2ncnc3sccc23)cc1	9.74 µM (active)
COc1cc(NCCCCCCCN)c2ncccc2c1	57.8 µM (active)
Cc1ccc(N(C(=O)CCl)C(C(=O)NC2CCCCC2)c2cccnc2)cc1C (centres undefined)	30.1 µM (active)
CC(C)(C)c1csc(Sc2ccc([N+](=O)[O-])cn2)n1	> 100 µM (active)
Cc1ccc(-n2nnc3c(SCC(=O)NCC4CCCO4)ncnc32)cc1 (centres undefined)	> 100 µM (active)
Cn1nc(-c2ccccn2)nc2c(=O)n(C)c(=O)nc1-2	22.3 µM (active)
O=C(CCl)N1c2ccccc2OCC1c1ccccc1 (centres undefined)	4.03 µM (active)

SMILES	IC90
CCN(CC)CCNC(=O)c1ccc2c(c1NCCO)C(=O)c1ccccc1C2=O	> 100 µM (active)
Cc1[nH]n(-c2ccccc2)c(=O)c1C(c1cccc([N+](=O)[O-])c1)c1c(C)[nH]n(-c2ccccc2)c1=O	> 100 µM (active)
O=C(NC1CCCCC1)C(c1cccnc1)N(C(=O)CCl)c1cccc(Cl)c1 (centres undefined)	28 µM (active)
Cc1ccc(Sc2ccc(NC(=O)CCl)cc2)c(C)c1	66.3 µM (active)
Cc1ccc(C)c(Sc2ccc(NC(=O)CCl)cc2)c1	> 100 µM (active)
COc1cc2c(cc1OC)-c1c(OC)c(OC)cc3c1C(C2)N(C)CC3 (centres undefined)	40.2 µM (active)
COc1cccc(N(C(=O)CCl)C(C(=O)NCCc2ccccc2)c2cccs2)c1 (centres undefined)	32 µM (active)
Cc1cc(Br)c2c(c1)/C(=C/C(=O)c1cccs1)C(=O)N2	> 100 µM (active)
CN(C1=C(NC(=O)c2ccccc2)C(=O)c2ccccc2C1=O)C1CCS(=O)(=O)C1 (centres undefined)	> 100 µM (active)
O=C(NC1=C(NC2CCS(=O)(=O)C2)C(=O)c2ccccc2C1=O)c1ccccc1 (centres undefined)	> 100 µM (active)
O=C(OCn1ncc(Cl)c(Cl)c1=O)c1ccccc1Cl	> 100 µM (active)
C=CCOc1ccccc1CN(C(=O)CCl)c1ccc2c(c1)OCO2	8.42 µM (active)
Cn1nc(-c2ccc(Cl)cc2)nc2c(=O)n(C)c(=O)nc1-2	20 µM (active)
CSc1nnc(NC(=O)c2nc(S(=O)(=O)Cc3cccc(C)c3)ncc2Cl)s1	44.7 µM (active)
CC(C)c1nnc(NC(=O)c2nc(S(=O)(=O)Cc3ccc(F)cc3)ncc2Cl)s1	> 100 µM (active)
COc1ccc(C(=O)c2c(C(F)(F)F)oc3c2C(=O)c2ccccc2C3=O)cc1OC	13.8 µM (active)
O=C(NC(N=C(S)Nc1ccc(Cl)cc1Cl)C(Cl)(Cl)Cl)c1cccc([N+](=O)[O-])c1 (centres undefined)	15.2 µM (active)

From ChEMBL document CHEMBL1201862, “PubChem BioAssay data set” (2004)
